# Assay outcomes: PubChem, National Center for Advancing Translational Sciences (NCATS)
# TDP1 cell CPT: DT40-hTDP1 cell growth loss with CPT; chicken DT40 Tdp1-/-;hTDP1 cells + 20 nM CPT, ATP luminescence, 48 h; Potency, µM (top dose mostly 46.2 µM), usual class: inhibitors; 420,000 compounds, 12% hits; also: nearly all actives have a fitted effect of over 55% in size
#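 Chicken DT40 Tdp1-/- cells complemented with human TDP1, 400 cells/well, exposed to compounds plus 20 nM camptothecin for at least 48 h at 37 C; viability read as ATP content by CellTiter-Glo luminescence.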
# VP16 counter: Gal4-VP16 reporter inhibition counter-screen; AID 2546; Potency, µM (highest dose often 53.6 µM), actives largely listed as inhibitors; 310,000 compounds, 3.5% hits; Drosophila S2 Gal4-VP16 UAS-luciferase, luminescence, 20 h;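 also: Gal4-VP16 expression switched on by copper sulfate through the metallothionein promoter; nearly all actives have a fitted effect of over 50% in size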
# RORg inh: inhibitors of mouse ROR gamma transcriptional activity; Drosophila S2 Gal4-RORgamma UAS-luciferase reporter, 20 h; Potency, µM (series often up to 53.6 µM), usual class: inhibitors; P51450; 310,000 compounds, 5.4% hits; also: nearly all actives have a fitted effect of over 60% in size
#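 Stable Schneider cell line, Gal4 DNA-binding domain fused to ROR gamma, UAS-luciferase. Cmpd 1 hr RT → CuSO4 700 uM final → 20 hr RT → luciferase reagent 10 min → luminescence.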
# DT40 TDP1 no CPT: qHTS for Inhibitors of human tyrosyl-DNA phosphodiesterase 1 (TDP1): qHTS in cells in absence of CPT; DT40 Tdp1-/- hTDP1 cells, no CPT, ATP luminescence, 48 h; Potency, µM (doses to about 46.2 µM), actives largely listed as inhibitors; 420,000 compounds, 15% hits; AID 686978, 2013; also: nearly all actives have a fitted effect of over 55% in size
#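 Luminescent ATP content (CellTiter-Glo) served as the growth readout. Knockout chicken DT40 cells expressing human TDP1 were exposed to compounds without camptothecin for a minimum 48 hr at 37 °C.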
# ELG1 repair inh: inhibitors of ELG1-dependent DNA repair in HEK293T cells. 330,000 compounds, 2.3% hits. Potency, µM (series often up to 46.1 µM), actives largely listed as inhibitors. HEK293T ELG1-luciferase reporter, luminescence, 16 h; DNA damage induced by 5-fluorouridine; also: nearly all actives have a fitted effect of over 55% in size
#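 DMSO vehicle served as the neutral condition. Each well held 2,000 cells given 5-fluorouridine plus compound; after 16 hr at 37 °C/5% CO2, ONE-Glo was added and luciferase measured 30 min later.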
# 12-LOX inh: blocks human arachidonate 12S-lipoxygenase; P18054; purified 12hLO, xylenol orange hydroperoxide absorbance; Potency, µM (top dose mostly 108 µM), hits mostly inhibitors; 580,000 compounds, 1.1% hits; AID 1671190
# Target sequence (P18054 whole entry, looked up): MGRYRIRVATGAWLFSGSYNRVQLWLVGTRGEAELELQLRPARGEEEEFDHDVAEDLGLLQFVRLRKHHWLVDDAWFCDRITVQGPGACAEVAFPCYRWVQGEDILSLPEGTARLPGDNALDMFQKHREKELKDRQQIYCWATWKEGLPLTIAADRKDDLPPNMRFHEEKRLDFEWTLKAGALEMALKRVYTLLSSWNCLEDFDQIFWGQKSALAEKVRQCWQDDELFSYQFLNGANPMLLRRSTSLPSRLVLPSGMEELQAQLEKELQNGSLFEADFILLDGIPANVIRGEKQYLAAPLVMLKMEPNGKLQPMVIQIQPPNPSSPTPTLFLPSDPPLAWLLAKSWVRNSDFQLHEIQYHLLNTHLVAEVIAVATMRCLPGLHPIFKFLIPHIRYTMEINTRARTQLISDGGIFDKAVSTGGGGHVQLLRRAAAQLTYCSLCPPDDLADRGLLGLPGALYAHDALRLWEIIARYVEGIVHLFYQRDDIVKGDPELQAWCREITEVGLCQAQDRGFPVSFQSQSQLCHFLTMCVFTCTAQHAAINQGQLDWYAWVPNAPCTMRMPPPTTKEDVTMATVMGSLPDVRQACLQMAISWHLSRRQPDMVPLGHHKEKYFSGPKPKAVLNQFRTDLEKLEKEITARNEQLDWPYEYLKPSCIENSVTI
#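 Purified human 12hLO (150 nM final) in 25 mM Hepes, 0.01% Triton X-100, pH 7.0 was preincubated 15 min at room temperature with compound. Then 40 uM arachidonic acid was added, 30 min. Hydroperoxide was read by Fe-XO absorbance ratio 573/405 nm.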
# A number is an active result; n = inactive; u = inconclusive; x = not tested or not shown; ! = not active in a repeat. The list is not random: actives were taken first. Their share in the collection is about 15%. Calls follow the shape of the dose curve; as a rule, active = well fitted curve in the direction sought with a large enough effect; inconclusive = small, poorly fitted or top-dose-only effect, or another doubt; inactive = no such curve, though single readings can be large; an effect the other way counts as inactive or inconclusive.
SMILES,TDP1 cell CPT,VP16 counter,RORg inh,DT40 TDP1 no CPT,ELG1 repair inh,12-LOX inh
CCCCC1OC23CCCCC2C(C#N)(C(=N)O3)C1(C#N)C#N (centres undefined),7.3µM,n,n,7.3µM,n,n
O=C(c1ccsc1)N1CCCC(c2noc(COc3ccccc3F)n2)C1 (centres undefined),x,x,x,x,x,n
CCC(C)c1ccc(NC(=S)NCc2cccs2)cc1 (centres undefined),u,11.2µM,7.08µM,u,u,u
N#C/C(=C\c1cccs1)C(=O)c1ccccc1Cl,29µM,7.9µM,u,16µM,u,u
CC1CCC(N(CCCN)Cc2ccco2)CC1C (centres undefined),29µM,n,u,21µM,n,n
Cc1ccccc1NC(=S)NNc1ncc(C(F)(F)F)cc1Cl,n,n,n,n,u,u
CCOC(=O)C1(CCCc2ccccc2)CCN(C(=O)CCOC)CC1,n,n,n,u,n,n
COc1cc(-c2ccno2)ccc1S(=O)(=O)N1CCN(c2cccc(Cl)c2)CC1,23µM,x,x,u,x,u
NC(N)=NC(N)=Nc1cccc2ccccc12,u,n,n,u,n,n
CCOCc1nnc(NC(=O)c2ccc3c(c2)OCO3)s1,n,x,x,n,x,n
COc1cccc(Nc2nccc3[nH]c(-c4ccc(F)c(F)c4)nc23)c1,x,x,x,x,x,n
COc1ccc(NC(=O)Nc2c(NC3CCCC3)c3ccccc3oc2=O)cc1OC,x,x,x,x,x,n
O=[N+]([O-])c1ccc(Nc2ccc(Cl)cc2)nc1,n,n,n,n,n,u
CCCCNC(=S)Nc1ccc(F)cc1,n,u,12.6µM,n,u,n
COc1ccc(CCNC(=O)CCc2nc(CS(=O)(=O)c3ccc(Cl)cc3)no2)cc1OC,x,x,x,x,x,n
COc1ccc(/C=N/NC(=O)c2ccc(NC(=O)c3ccccc3Br)cc2)cc1,u,n,n,u,u,u
Cn1c(NCc2cccnc2)nc2cc(-c3cccc(C(=O)NCCO)c3)sc2c1=O,9.2µM,x,x,n,x,n
C=CCn1c(C(C)n2c(-c3cnccn3)nc3ccccc32)nc2ccccc21 (centres undefined),u,x,x,u,x,n
O=C(OC1CCOC1=O)c1ccccc1Nc1ccccc1 (centres undefined),x,x,x,x,x,n
Cc1nc2c(cnn2-c2ccccc2Cl)c(=O)n1-c1ccc(N2CCC(C)CC2)cc1,16µM,n,n,u,16µM,n
Cc1cc(NC(=O)c2ccc3c(c2)C(=O)N(C)C3=O)no1,n,n,n,n,n,n
CCCc1nc2ccccc2c(C(=O)OCC(=O)N2CCc3ccccc32)c1CC,18.4µM,n,n,11.6µM,16.4µM,n
CC1Oc2ccc(NC(=O)C3CCCC3)cc2CN(Cc2ccccc2Cl)C1=O (centres undefined),x,x,x,x,x,n
O=C(Nc1ccccc1Cl)c1ccccc1Cl,n,n,n,n,n,n
COc1ccccc1N1CCN(S(=O)(=O)c2c(C)nc3sc(C)c(C)n3c2=O)CC1,20.6µM,x,x,20.6µM,x,n
SMILES,TDP1 cell CPT,VP16 counter,RORg inh,DT40 TDP1 no CPT,ELG1 repair inh,12-LOX inh
Cc1nc(NC(C)c2ccccc2)c2oc3ccccc3c2n1 (centres undefined),21µM,13µM,u,10µM,u,n
Cc1cnc(CC2CCCN(Cc3ccc(C#N)cc3)C2)n1C(C)C (centres undefined),x,x,x,x,x,n
CC(=O)N1C(=O)C2(C(C#N)=C(N)Oc3n[nH]c(-c4ccccn4)c32)c2ccccc21 (centres undefined),u,n,n,18µM,n,u
CCCCn1c(SCC(=O)Nc2cc(C(F)(F)F)ccc2Cl)nnc1C(CC)N(C)C (centres undefined),u,n,n,20.6µM,n,n
COc1ccc(-n2nc(C(=O)NCC(=O)N3CCN(C)CC3)c3ccccc3c2=O)cc1,n,n,n,n,n,n
CCC(C)NC(=O)COc1ncnc2ccccc12 (centres undefined),x,x,x,x,x,n
Cc1ccc(-n2c3c(c(=O)[nH]c2=O)C(NC(=O)c2ccccc2C)(C(F)(F)F)C(=O)N3)cc1 (centres undefined),13µM,x,x,23µM,x,n
Cc1nnn(C23C[C@@H]4C[C@@H](CC(C(=O)N5CCN(c6ccccc6)CC5)(C4)C2)C3)n1,18µM,n,n,13µM,23µM,n
COCCNC(=S)N/N=C/c1cc(OC)c(OC)cc1OC,x,x,x,x,x,n
CN1CCN(c2ccccc2NC(=O)c2ccc([N+](=O)[O-])o2)CC1,7.3µM,u,u,9.2µM,9.2µM,x
COc1cc(NC(=O)CN2C(=O)NC3(CCCCC3)C2=O)cc(OC)c1OC,x,x,x,x,x,n
CCOC(=O)c1c(C)[nH]c(C(=O)OCc2csc(CC(=O)Nc3ccccc3C)n2)c1C,16.4µM,x,x,13µM,u,n
COc1ccc(CNn2c(C)nc3ccccc3c2=O)cc1,n,n,n,u,n,n
c1cc(Nc2cccc3nccnc23)c2nccnc2c1,n,1.12µM,0.282µM,n,n,n
CC(=O)Nc1ccc(NC(=O)c2cccc3c(Br)cccc23)cc1,x,x,x,x,x,n
O=C(Nc1ccc(F)cc1)c1cccc(N2C(=O)C3C4C=CC(C5CC45)C3C2=O)c1 (centres undefined),16µM,n,u,u,16µM,n
COc1ccc(N2C(=O)CC(Sc3nnc(-c4ccccc4)o3)C2=O)cc1 (centres undefined),2.9µM,u,5.6µM,2.9µM,n,n
O=C(Cn1ccn2nc(-c3ccc(F)cc3)c(CO)c2c1=O)Nc1cccc(F)c1,x,x,x,x,x,n
CCN=c1scc(-c2ccccc2)n1/N=C/c1ccccn1,4.1µM,7.9µM,4.5µM,3.7µM,u,x
O=C(CCCN1C(=O)/C(=C\c2ccco2)SC1=S)Nc1ccc2ccccc2c1,u,10µM,12.6µM,u,n,u
COc1cc(C(C)=O)ccc1OCC(=O)N1CCc2ccccc2C1,n,n,n,n,n,n
COc1cc(Cn2c(-c3nonc3N)nc3ccccc32)ccc1C,2.9µM,n,n,4.1µM,n,n
CCc1ccccc1NC(=O)Cn1nnc(C(=O)NCc2cccs2)c1N,3.66µM,n,n,3.26µM,n,n
CCN1CCN(C(=O)CN2CC3CC(C2)[C@H]2CCCC(=O)N2C3)CC1 (some centres undefined),x,x,x,x,x,n
